Laboratory results reported in PubChem BioAssay (EPA / NIEHS).
Results filed as inconclusive are left out. A structure can be active in one record and inactive in another. Calls of active or inactive are those of the source. The calls were made as follows, unless noted: active = hit-call score of the fitted dose curve at least 0.9, where 1 is the maximum; inconclusive = response in the unintended direction; inactive = score below 0.9.

Key:
[1] = target: human Peroxisome Proliferator-activated Receptor delta (PPARd), PPARD (gene 5467) (UniProt Q03181); experiment: ATG_PPARd_TRANS: Attagene TRANS-FACTORIAL HepG2 Assay for human Peroxisome Proliferator-activated Receptor delta (PPARd) (AID 2283002)
Chain of human Peroxisome Proliferator-activated Receptor delta (PPARd), PPARD (gene 5467) (Q03181 whole entry, looked up): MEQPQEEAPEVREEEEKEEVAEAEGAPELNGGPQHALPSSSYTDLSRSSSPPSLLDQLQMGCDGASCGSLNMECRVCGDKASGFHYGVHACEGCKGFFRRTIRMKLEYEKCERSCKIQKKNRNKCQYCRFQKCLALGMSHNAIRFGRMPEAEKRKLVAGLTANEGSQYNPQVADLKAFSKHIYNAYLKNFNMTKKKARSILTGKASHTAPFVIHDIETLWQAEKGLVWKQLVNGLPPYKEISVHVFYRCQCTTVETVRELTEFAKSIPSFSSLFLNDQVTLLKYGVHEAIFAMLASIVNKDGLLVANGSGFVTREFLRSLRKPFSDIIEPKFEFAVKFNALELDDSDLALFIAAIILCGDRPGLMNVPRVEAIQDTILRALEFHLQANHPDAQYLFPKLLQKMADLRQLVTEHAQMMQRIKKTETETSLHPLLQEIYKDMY
Summary of the method: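 Cell-based TRANS reporter: HepG2, transient MRTU transfection, 24 h exposure. Readout = reporter mRNA (RT-PCR/CE, 6-FAM). Gain-of-signal fit vs DMSO control.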

[2] = target: Peroxisome proliferator-activated receptor gamma (Homo sapiens) (UniProt P37231); experiment: ATG_PPARg_TRANS: Attagene TRANS-FACTORIAL HepG2 Assay for human Peroxisome Proliferator-activated Receptor-gamma (PPARg) (AID 2283007)
Chain of Peroxisome proliferator-activated receptor gamma (Homo sapiens) (P37231 whole entry, looked up): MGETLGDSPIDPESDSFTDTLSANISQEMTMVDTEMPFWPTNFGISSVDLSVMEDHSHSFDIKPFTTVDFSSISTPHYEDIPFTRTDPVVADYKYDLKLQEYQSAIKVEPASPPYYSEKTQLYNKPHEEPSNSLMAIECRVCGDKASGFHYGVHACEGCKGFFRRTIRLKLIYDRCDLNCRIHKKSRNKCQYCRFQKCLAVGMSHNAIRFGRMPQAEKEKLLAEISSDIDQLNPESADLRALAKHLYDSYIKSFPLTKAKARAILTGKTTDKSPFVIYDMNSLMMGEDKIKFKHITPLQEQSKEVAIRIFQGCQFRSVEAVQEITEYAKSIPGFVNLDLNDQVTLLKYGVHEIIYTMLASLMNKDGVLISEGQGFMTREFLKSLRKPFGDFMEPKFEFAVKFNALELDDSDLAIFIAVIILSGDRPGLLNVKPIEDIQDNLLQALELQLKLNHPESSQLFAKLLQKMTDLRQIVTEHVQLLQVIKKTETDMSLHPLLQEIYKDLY
Summary of the method: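 Human hepatoma HepG2, transient MRTU transfection, 24 h treatment. mRNA reporter signal by RT-PCR plus capillary electrophoresis, fluorescence detection; fitted for increase over DMSO negative control.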

[3] = target: Nuclear receptor subfamily 1 group I member 2 (Homo sapiens) (UniProt O75469); experiment: ATG_PXR_TRANS: Attagene TRANS-FACTORIAL HepG2 Assay for human Pregnane X Receptor (PXR) (AID 2283008)
Chain of Nuclear receptor subfamily 1 group I member 2 (Homo sapiens) (O75469 whole entry, looked up, the tested form may be a part): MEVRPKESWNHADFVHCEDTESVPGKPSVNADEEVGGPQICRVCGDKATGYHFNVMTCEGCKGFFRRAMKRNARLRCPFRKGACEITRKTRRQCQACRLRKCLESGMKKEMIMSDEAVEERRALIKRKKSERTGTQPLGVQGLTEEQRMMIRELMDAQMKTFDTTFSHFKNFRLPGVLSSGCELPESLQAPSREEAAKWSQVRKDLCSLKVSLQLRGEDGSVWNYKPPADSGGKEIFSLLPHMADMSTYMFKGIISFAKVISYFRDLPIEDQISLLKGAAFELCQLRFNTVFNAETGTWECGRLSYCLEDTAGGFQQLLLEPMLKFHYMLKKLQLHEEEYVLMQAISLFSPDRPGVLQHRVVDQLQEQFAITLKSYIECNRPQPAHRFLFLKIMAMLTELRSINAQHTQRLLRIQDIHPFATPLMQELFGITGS
Summary of the method: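 Fluorescence intensity of FAM-labelled, HpaI-digested reporter amplicons, separated by capillary electrophoresis, quantifies induction. HepG2 cells with PXR-Gal4 trans-reporter system were exposed 24 h; DMSO defines baseline.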

[4] = target: human Retinoic Acid Receptor gamma (RARg), RARG (gene 5916) (UniProt P13631); experiment: ATG_RARg_TRANS: Attagene TRANS-FACTORIAL HepG2 Assay for human Retinoic Acid Receptor gamma (RARg) (AID 2283009)
Chain of human Retinoic Acid Receptor gamma (RARg), RARG (gene 5916) (P13631 whole entry, looked up, the tested form may be a part): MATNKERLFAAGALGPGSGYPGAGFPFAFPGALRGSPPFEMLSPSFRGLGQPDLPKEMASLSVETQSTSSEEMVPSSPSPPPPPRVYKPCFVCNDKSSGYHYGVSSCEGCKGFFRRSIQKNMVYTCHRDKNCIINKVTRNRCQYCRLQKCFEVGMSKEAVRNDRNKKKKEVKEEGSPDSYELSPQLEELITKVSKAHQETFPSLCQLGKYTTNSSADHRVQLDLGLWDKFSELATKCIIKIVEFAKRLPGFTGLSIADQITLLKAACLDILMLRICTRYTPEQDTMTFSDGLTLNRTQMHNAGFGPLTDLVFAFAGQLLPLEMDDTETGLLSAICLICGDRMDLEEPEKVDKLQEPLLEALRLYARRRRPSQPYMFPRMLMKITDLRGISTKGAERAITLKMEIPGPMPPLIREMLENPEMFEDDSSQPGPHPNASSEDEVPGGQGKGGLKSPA
Summary of the method: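 HepG2 cells transiently transfected with multiplexed reporter units expressing chimeric RARg-GAL4 and GAL4-UAS-driven reporters; 24 h compound exposure. Reporter mRNA quantified by RT-PCR with fluorescent labelling and capillary electrophoresis; gain-of-signal fitted relative to DMSO baseline.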

[5] = target: human RAR-related Orphan Receptor beta (RORb), RORB (gene 6096) (UniProt Q92753); experiment: ATG_RORb_TRANS: Attagene TRANS-FACTORIAL HepG2 Assay for human RAR-related Orphan Receptor beta (RORb) (AID 2283010)
Chain of human RAR-related Orphan Receptor beta (RORb), RORB (gene 6096) (Q92753 whole entry, looked up, the tested form may be a part): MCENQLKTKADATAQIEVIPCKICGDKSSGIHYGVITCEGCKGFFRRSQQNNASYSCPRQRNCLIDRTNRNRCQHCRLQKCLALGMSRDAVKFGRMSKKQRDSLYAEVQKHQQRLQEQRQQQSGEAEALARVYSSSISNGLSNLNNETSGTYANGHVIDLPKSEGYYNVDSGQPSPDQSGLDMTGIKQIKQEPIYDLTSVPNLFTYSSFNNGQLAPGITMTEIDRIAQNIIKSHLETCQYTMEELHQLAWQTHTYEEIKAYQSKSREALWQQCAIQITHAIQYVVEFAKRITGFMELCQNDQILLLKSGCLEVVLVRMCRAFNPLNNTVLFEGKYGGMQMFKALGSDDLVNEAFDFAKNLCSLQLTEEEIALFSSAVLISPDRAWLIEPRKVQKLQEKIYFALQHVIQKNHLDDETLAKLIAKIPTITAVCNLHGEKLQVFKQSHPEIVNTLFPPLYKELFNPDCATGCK
Summary of the method: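 HepG2 cells were transiently transfected with multiplexed GAL4-UAS reporter units expressing chimeric nuclear receptor–GAL4 proteins, then dosed for 24 h. Reporter mRNA was quantified by RT-PCR with fluorescent labelling and capillary electrophoresis; gain of signal was fitted relative to DMSO.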

[6] = target: Retinoic acid receptor RXR-alpha (Homo sapiens) (UniProt P19793); experiment: ATG_RXRa_TRANS: Attagene TRANS-FACTORIAL HepG2 Assay for human Retinoid X Receptor alpha (RXRa) (AID 2283012)
Chain of Retinoic acid receptor RXR-alpha (Homo sapiens) (P19793 whole entry, looked up, the tested form may be a part): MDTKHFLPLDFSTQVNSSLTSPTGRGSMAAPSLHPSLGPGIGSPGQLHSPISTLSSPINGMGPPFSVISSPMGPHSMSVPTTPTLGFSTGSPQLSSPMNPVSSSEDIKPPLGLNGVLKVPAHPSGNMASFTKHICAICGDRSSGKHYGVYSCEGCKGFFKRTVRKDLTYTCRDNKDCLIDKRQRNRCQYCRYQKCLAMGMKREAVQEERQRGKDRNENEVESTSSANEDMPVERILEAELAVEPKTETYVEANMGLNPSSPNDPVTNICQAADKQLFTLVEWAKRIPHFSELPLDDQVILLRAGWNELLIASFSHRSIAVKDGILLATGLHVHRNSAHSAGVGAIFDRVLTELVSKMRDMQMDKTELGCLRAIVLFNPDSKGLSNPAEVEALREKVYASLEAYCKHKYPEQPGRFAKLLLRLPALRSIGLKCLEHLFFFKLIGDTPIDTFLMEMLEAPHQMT
Summary of the method: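 HepG2 cells transiently transfected with multiplexed GAL4-UAS reporter units and chimeric NR-GAL4 fusions, dosed 24 h. Reporter mRNA measured by RT-PCR, FAM labelling, HpaI digestion and capillary electrophoresis; gain-of-signal fitted relative to DMSO baseline.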

[7] = target: human Retinoid X Receptor beta (RXRb), RXRB (gene 6257) (UniProt P28702); experiment: ATG_RXRb_TRANS: Attagene TRANS-FACTORIAL HepG2 Assay for human Retinoid X Receptor beta (RXRb) (AID 2283013)
Chain of human Retinoid X Receptor beta (RXRb), RXRB (gene 6257) (P28702 whole entry, looked up, the tested form may be a part): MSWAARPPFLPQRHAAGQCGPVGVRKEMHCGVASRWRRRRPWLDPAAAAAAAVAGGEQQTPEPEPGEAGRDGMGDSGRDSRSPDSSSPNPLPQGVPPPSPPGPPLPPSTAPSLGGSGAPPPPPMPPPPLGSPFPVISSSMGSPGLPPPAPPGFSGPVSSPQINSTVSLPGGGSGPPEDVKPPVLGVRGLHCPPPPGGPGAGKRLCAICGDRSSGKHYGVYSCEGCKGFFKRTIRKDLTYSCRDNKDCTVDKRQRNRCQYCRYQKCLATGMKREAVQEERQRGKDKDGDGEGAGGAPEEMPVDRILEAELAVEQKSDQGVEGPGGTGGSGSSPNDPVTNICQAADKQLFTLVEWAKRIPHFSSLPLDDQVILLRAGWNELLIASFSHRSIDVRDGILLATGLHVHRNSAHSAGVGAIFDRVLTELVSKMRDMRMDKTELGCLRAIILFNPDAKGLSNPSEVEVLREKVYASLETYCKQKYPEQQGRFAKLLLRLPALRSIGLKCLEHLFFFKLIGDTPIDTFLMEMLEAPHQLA
Summary of the method: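 HepG2 cells transiently transfected with multiplexed reporter units driven by GAL4-UAS and exogenous chimeric NR-Gal4 proteins; treated 24 h. Reporter mRNA measured by RT-PCR, 6-FAM labelling and capillary electrophoresis; gain-of-signal fitted versus DMSO baseline.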

[8] = target: human Peroxisome Proliferator-activated Receptor alpha (PPARa), PPARA (gene 5465) (UniProt Q07869); experiment: ATG_PPARa_TRANS: Attagene TRANS-FACTORIAL HepG2 Assay for human Peroxisome Proliferator-activated Receptor alpha (PPARa) (AID 2283001)
Chain of human Peroxisome Proliferator-activated Receptor alpha (PPARa), PPARA (gene 5465) (Q07869 whole entry, looked up, the tested form may be a part): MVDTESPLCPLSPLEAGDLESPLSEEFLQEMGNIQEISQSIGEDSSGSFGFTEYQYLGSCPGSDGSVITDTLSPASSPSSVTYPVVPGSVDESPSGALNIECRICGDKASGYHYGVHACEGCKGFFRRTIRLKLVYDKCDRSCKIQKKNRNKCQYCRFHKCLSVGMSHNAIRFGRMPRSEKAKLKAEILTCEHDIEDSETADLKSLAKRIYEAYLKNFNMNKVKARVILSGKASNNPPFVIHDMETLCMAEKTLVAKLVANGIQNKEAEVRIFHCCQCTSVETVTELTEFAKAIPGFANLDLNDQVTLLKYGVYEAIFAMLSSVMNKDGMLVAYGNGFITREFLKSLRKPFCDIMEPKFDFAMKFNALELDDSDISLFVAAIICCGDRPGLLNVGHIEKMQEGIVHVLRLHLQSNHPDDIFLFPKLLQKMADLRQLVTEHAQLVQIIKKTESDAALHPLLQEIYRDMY
Summary of the method: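 Reporter transcripts from GAL4-UAS units in transfected HepG2 were quantified 24 h after dosing. Detection used reverse transcription, PCR, fluorescent primer extension and capillary electrophoresis, with DMSO as baseline.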

[9] = target: human RAR-related Orphan Receptor gamma (RORg), RORC (gene 6097) (UniProt P51449); experiment: ATG_RORg_TRANS: Attagene TRANS-FACTORIAL HepG2 Assay for human RAR-related Orphan Receptor gamma (RORg) (AID 2283011)
Chain of human RAR-related Orphan Receptor gamma (RORg), RORC (gene 6097) (P51449 whole entry, looked up, the tested form may be a part): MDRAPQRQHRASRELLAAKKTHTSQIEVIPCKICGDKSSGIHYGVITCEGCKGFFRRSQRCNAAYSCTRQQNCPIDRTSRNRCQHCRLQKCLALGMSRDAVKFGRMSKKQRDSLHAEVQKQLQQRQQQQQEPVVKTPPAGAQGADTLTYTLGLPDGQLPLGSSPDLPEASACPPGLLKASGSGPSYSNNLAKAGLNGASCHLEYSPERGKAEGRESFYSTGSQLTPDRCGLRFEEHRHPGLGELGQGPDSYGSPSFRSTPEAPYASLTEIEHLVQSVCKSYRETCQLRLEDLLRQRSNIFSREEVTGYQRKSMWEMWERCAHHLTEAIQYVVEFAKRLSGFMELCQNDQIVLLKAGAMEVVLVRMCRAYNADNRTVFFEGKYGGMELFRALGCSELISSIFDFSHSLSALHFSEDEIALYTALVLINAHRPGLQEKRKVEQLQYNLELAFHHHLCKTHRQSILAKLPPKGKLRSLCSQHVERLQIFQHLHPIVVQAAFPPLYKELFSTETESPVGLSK
Summary of the method: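 Transient MRTU transfection of HepG2 (TRANS format, exogenous NR-Gal4 chimera). 24 h dosing. Total RNA → oligo(dT) RT → PCR → 6-FAM labelling → HpaI cut → CE. Gain vs DMSO.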

[10] = BSK_4H_Eotaxin3: BioMAP Diversity Plus: 4H Assay for Eotaxin 3 Biomarker Activity (AID 2283000; active = hit-call score of the fitted dose curve at least 0.9, where 1 is the maximum; inactive = score below 0.9;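 also: CCL26 protein level quantified by ELISA in parallel with SRB cytotoxicity check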); settings: primary human endothelial cells (HUVEC); actives raise or lower the signal
Summary of the method: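 Readout is Eotaxin-3 (CCL26) level by ELISA in primary human umbilical vein endothelial cells harvested 24 h after chemical exposure; activity fitted in both directions against DMSO control.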

[11] = read-out: Intercellular Adhesion Molecule 1 (ICAM1), ICAM1 (gene 3383); experiment: BSK_3C_ICAM1: BioMAP Diversity Plus: 3C Assay for Intercellular Adhesion Molecule 1 (ICAM1) Biomarker Activity (AID 2283003; active = hit-call score of the fitted dose curve at least 0.9, where 1 is the maximum; inactive = score below 0.9); settings: primary human endothelial cells (HUVEC); actives raise or lower the signal
Summary of the method: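 Primary human umbilical vein endothelial cells in the BioMAP 3C system were exposed to chemicals for 24 h, then ICAM-1 was quantified by ELISA. Activity was fitted bidirectionally against the DMSO negative control baseline.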

[12] = BSK_3C_Proliferation: Cell Proliferation Assessment in the BioMAP Diversity Plus: 3C Assay (AID 2283006; active = hit-call score of the fitted dose curve at least 0.9, where 1 is the maximum; inactive = score below 0.9); settings: primary human endothelial cells (HUVEC)
Summary of the method: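 Human umbilical vein endothelial cells were grown sub-confluent and exposed to chemical for 48 h, then fixed with 10% TCA and stained with 0.1% sulforhodamine B; absorbance at 560 nm gave relative cell number, fitted bidirectionally against DMSO baseline.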

[13] = target: human Thyroid Receptor alpha (THRa1), THRA (gene 7067) (UniProt P10827); experiment: ATG_THRa1_TRANS: Attagene TRANS-FACTORIAL HepG2 Assay for human Thyroid Receptor alpha (THRa1) (AID 2283014)
Summary of the method: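 Transient HepG2 transfection, NR-Gal4 chimera driving GAL4-UAS reporters; 24 h compound exposure; total RNA, oligo(dT) RT, PCR, fluorescent primer extension, capillary electrophoresis. Upward direction vs DMSO control.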

[14] = read-out: E-selectin (Homo sapiens) (UniProt P16581); experiment: BSK_3C_Eselectin: BioMAP Diversity Plus: 3C Assay for Eselectin Biomarker Activity (AID 2283015; active = hit-call score of the fitted dose curve at least 0.9, where 1 is the maximum; inactive = score below 0.9;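 also: cell surface E-selectin protein quantified by ELISA 24 h after dosing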); settings: primary human endothelial cells (HUVEC); actives raise or lower the signal
Summary of the method: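 HUVEC, 3C stimulation; compound exposure 24 h; E-selectin by ELISA; gain- or loss-of-signal fitted bidirectionally vs DMSO baseline.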

[15] = read-out: Interleukin-1 alpha (IL1a), IL1A (gene 3552); experiment: BSK_BE3C_IL1a: BioMAP Diversity Plus: BE3C Assay for Interleukin-1 alpha (IL1a) Biomarker Activity (AID 2283016; active = hit-call score of the fitted dose curve at least 0.9, where 1 is the maximum; inactive = score below 0.9); settings: primary human bronchial epithelial cells; actives raise or lower the signal
Summary of the method: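 Human primary bronchial epithelial cells (BE3C system) were dosed with compound and IL-1a measured by ELISA 24 h later. Activity was fitted bidirectionally against DMSO baseline; cytotoxicity was tracked in parallel cultures by SRB total-protein staining.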

[16] = read-out: Monocyte Chemoattractant Protein-1 (MCP1), CCL2 (gene 6347); experiment: BSK_3C_MCP1: BioMAP Diversity Plus: 3C Assay for Monocyte Chemoattractant Protein-1 (MCP1) Biomarker Activity (AID 2283017; active = hit-call score of the fitted dose curve at least 0.9, where 1 is the maximum; inactive = score below 0.9); settings: primary human endothelial cells (HUVEC); actives raise or lower the signal
Summary of the method: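 HUVEC, 3C system; 24 h chemical exposure; MCP-1 by ELISA; bidirectional curve fit vs DMSO baseline.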

[17] = read-out: Monocyte Chemoattractant Protein-1 (MCP1), CCL2 (gene 6347); experiment: BSK_4H_MCP1: BioMAP Diversity Plus: 4H Assay for Monocyte Chemoattractant Protein-1 (MCP1) Biomarker Activity (AID 2283018; active = hit-call score of the fitted dose curve at least 0.9, where 1 is the maximum; inactive = score below 0.9); settings: primary human endothelial cells (HUVEC); actives raise or lower the signal
Summary of the method: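 Human umbilical vein endothelial cells (4H system) dosed with chemical; MCP-1 measured by ELISA 24 h after dosing. Bidirectional curve fitting against DMSO negative control as baseline; parallel SRB total-protein staining tracks overt cytotoxicity.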

[18] = read-out: Human Leukocyte Antigen - DR isotype (HLADR), HLA-DRA (gene 3122); experiment: BSK_3C_HLADR: BioMAP Diversity Plus: 3C Assay for Human Leukocyte Antigen - DR isotype (HLADR) Biomarker Activity (AID 2283019; active = hit-call score of the fitted dose curve at least 0.9, where 1 is the maximum; inactive = score below 0.9;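 also: ELISA of cell-surface HLA-DR on HUVEC 24 h after dosing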); settings: primary human endothelial cells (HUVEC); actives raise or lower the signal
Summary of the method: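 HUVEC, 3C stimulation, 24 h post-dose; HLA-DR by ELISA; bidirectional curve fit vs DMSO baseline; gain or loss of signal scored.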

[19] = target: Retinoic acid receptor alpha (Homo sapiens) (UniProt P10276); experiment: ATG_RARa_TRANS: Attagene TRANS-FACTORIAL HepG2 Assay for human Retinoic Acid Receptor alpha (RARa) (AID 2283005)
Chain of Retinoic acid receptor alpha (Homo sapiens) (P10276 whole entry, looked up, the tested form may be a part): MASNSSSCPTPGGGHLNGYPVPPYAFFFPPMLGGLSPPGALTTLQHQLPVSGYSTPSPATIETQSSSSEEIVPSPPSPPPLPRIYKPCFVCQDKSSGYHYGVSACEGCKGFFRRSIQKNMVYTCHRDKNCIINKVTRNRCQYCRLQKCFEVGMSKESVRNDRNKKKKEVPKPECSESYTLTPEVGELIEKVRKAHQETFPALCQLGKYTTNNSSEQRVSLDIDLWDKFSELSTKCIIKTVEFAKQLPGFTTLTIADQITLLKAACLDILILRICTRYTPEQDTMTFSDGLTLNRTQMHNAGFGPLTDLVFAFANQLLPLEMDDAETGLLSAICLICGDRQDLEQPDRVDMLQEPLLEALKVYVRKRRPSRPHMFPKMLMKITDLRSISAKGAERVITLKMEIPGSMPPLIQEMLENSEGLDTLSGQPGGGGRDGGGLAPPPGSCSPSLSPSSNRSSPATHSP
Summary of the method: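 Reporter transcripts, measured by RT-PCR with fluorescent labeling and capillary electrophoresis after 24 h dosing, reflect activity of an exogenous human RARa–GAL4 fusion in transiently transfected HepG2. Fitted for increase relative to DMSO.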

Measured: AC50

C(=C(c1ccccc1)c1ccccc1)c1ccccc1
active: [3] 7.71 µM | [7] 6.11 µM
inactive: [1] | [2] | [4] | [5] | [6]

Nc1ccc(Oc2cccc(Oc3ccc(N)cc3)c2)cc1
active: [2] 5.29 µM
inactive: [8] | [9]

FC(F)(F)C(F)(F)C(F)(F)C(F)(F)C(F)(F)C(F)(F)C(F)(F)C(F)(F)CCS
inactive: [10] | [11] | [12] | [6] | [13] | [14] | [15] | [16] | [17] | [18]

O=S(=O)(O)c1ccc2ccccc2c1
inactive: [8] | [1] | [2] | [3] | [5] | [6]
active: [3] 21 µM

C1COCCN1
inactive: [8] | [1] | [19] | [5] | [9] | [6] | [7]

CNC(=S)NC
inactive: [1] | [2] | [3] | [5] | [7] | [13]

CCCCOc1ccc(N)cc1
inactive: [2]

[Co]
inactive: [19] | [2] | [4] | [5] | [9] | [6] | [7]
active: [3] 22.1 µM
